From PubChem BioAssay AID1845226 (National Center for Advancing Translational Sciences (NCATS), 2023)
Inconclusive results are not listed. Calls of active or inactive are those of the source. The call rests on the fitted dose curve; in most records, active means well fitted inhibition curve with a large enough effect; inconclusive means small, poorly fitted or top-dose-only effect; inactive means no such curve, though single readings can be large or run the other way.

Test: Confirmatory fluorescence-based thiol-reactive (MSTI) qHTS assay for identification of artifact compounds
Settings: MSTI thiol-reactivity probe, 1 h; series mostly up to 39.2 µM; activity change, negative = inhibition: at the top concentration
Procedure, shortened: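 Compounds (qHTS) incubated 1 h at room temperature, light-protected, with 4 uM MSTI in 1X PBS pH 7.4, 2% DMSO. Fluorescence at 525/598 nm normalized to Acetyl-MSTI and MSTI, fitted to Hill equation.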
Potency means the concentration at half of the fitted maximal effect.

Activity change, negative = inhibition, inactive:
Cc1ccc(NS(=O)(=O)c2cc3c(cc2N2CCC2)NC(=O)CC3)cc1C 102%
CCC(Sc1ncc(S(=O)(=O)c2ccc(Cl)cc2)c(=O)[nH]1)C(=O)Nc1ccc(OC)cc1 (stereo not drawn) 118%
Cc1cccc(NC(=O)CSc2nc3c([nH]c4ccccc43)c(=O)n2C)c1 86.5%
COc1ccc(NC(=O)C(C)n2nc(-c3cc(C)ccc3C)c3c(c2=O)CCCC3)cc1 (stereo not drawn) 35.4%
CC(C)c1cnc2c(c1SCC(=O)Nc1cccc([N+](=O)[O-])c1)c(=O)n(C)c(=O)n2C 8.16%
COc1cccc(N2CCN(c3c4c(nc5nncn35)CCC4)CC2)c1 29.3%
COc1ccc2oc(=O)cc(CN3CCN(C(=O)c4ccccc4F)CC3)c2c1 26.3%
Cc1ccc(OCc2nc3ccccc3n2Cc2ccccc2Cl)cc1 -4.67%
CCOc1ccc(CNC(=O)c2cnc(SC)nc2CC)cc1 49.6%
O=C(NCCc1ccccc1)C1CCC(CNS(=O)(=O)c2ccccc2)CC1 (stereo not drawn) 139%
CC(=O)O[C@H]1C[C@@H]2CC[C@@H]3[C@H](CC[C@@]4(C)[C@H]3C[C@H](N3CC[N+](C)(C)CC3)[C@@H]4OC(C)=O)[C@@]2(C)C[C@@H]1N1CC[N+](C)(C)CC1 38.3%
COc1ccc(-c2[nH]ncc2C(=O)NCc2cccc(OC)c2)cc1 51.6%
O=C(O)c1ccccc1[N+](=O)[O-] 10.1%
O=C1CCCC2=C1C(c1[nH]ncc1Cl)NC(=NCCc1ccccc1)N2 (stereo not drawn) 22.8%
O=C(CCn1c(=O)c2cccn2c2cccnc21)N1CCN(c2ccccc2F)CC1 79.7%
CC(C)C(=O)SCCCCCCC(=O)Nc1nc(-c2ccccc2)cs1 30.7%
O=C(CNC(=O)C(c1ccccc1)c1ccccc1)OCC(=O)c1ccc2ccccc2c1 122%
Cc1ccc(Cn2ccc(NC(=O)c3cc(-c4ccc(Cl)c(Cl)c4)on3)n2)cc1 175%
O=C(COCc1cc(-c2cccs2)on1)NCc1ccc(Cl)cc1 259%
Cc1cc(C(=O)N2CCN(c3cccc(Cl)c3)CC2)c2c(C)nn(-c3ccccc3Cl)c2n1 11.2%
CCOC(=O)c1c(NC(=O)c2ccc(S(=O)(=O)N(CC)CC)cc2)sc2c1CCCCC2 4.96%
COc1ccccc1N1CCN(c2ncnc3c2cnn3-c2ccc(C)cc2)CC1 19.1%
Cc1ccc(-c2nnc(Nc3cccc(O)c3)c3ccccc23)cc1S(=O)(=O)N1CCN(C)CC1 36.6%
CCOC(=O)c1c(C)c(C(=O)NCc2ccc(Cl)cc2)c(C)n1CC 111%
COC(=O)c1ccc(NC(=O)CC2C(=O)N(c3ccccc3)C(=O)N2Cc2ccco2)cc1 (stereo not drawn) 188%
O=C(/C=C/c1ccc(O)c(O)c1)OC1C[C@](O)(C(=O)O)C[C@@H](O)[C@H]1O (stereo partly drawn) 0.358%
Fc1ccc(-c2cc(-c3ccc(F)cc3)c3c(n2)-c2cc(F)ccc2OC3)cc1 153%
COC(=O)c1ccc2nc(C)cc(Nc3ccc(O)cc3)c2c1 -5.75%
Cc1ccc(OCCn2c(CCNC(=O)OC(C)(C)C)nc3ccccc32)cc1 -2.7%
CC1CC(C)CN(c2oc(-c3ccc(OCc4ccc(Cl)cc4)cc3)nc2C#N)C1 (stereo not drawn) 0.0837%

Potency, active:
O=S(=O)(O)c1ccc(N=Nc2cc(S(=O)(=O)O)c3ccccc3c2O)c2ccccc12 194 nM
Oc1ccc(-c2nc3ccc(Cl)cn3c2Nc2ccc3c(c2)OCO3)cc1 770 nM
O=C(Nc1nc(-c2ccccc2)cs1)c1ccccc1[N+](=O)[O-] 2440 nM
